# According to PubChem BioAssay (EPA / NIEHS):
# Records with an inconclusive call do not appear. The source made the active and inactive calls. The calls were made as follows: active = hit-call score of the fitted dose curve at least 0.9, where 1 is the maximum; inconclusive = response in the unintended direction; inactive = score below 0.9.
# Columns and labels:
# [1] = target: human Protein Tyrosine Phosphatase Receptor Type C (PTPRC), PTPRC (gene 5788) (UniProt P08575); test: NVS_ENZ_hPTPRC: NovaScreen (NVS) Enzymatic Assay for human Protein Tyrosine Phosphatase Receptor Type C (PTPRC) (AID 2283212)
# Chain of human Protein Tyrosine Phosphatase Receptor Type C (PTPRC), PTPRC (gene 5788) (P08575 whole entry, looked up): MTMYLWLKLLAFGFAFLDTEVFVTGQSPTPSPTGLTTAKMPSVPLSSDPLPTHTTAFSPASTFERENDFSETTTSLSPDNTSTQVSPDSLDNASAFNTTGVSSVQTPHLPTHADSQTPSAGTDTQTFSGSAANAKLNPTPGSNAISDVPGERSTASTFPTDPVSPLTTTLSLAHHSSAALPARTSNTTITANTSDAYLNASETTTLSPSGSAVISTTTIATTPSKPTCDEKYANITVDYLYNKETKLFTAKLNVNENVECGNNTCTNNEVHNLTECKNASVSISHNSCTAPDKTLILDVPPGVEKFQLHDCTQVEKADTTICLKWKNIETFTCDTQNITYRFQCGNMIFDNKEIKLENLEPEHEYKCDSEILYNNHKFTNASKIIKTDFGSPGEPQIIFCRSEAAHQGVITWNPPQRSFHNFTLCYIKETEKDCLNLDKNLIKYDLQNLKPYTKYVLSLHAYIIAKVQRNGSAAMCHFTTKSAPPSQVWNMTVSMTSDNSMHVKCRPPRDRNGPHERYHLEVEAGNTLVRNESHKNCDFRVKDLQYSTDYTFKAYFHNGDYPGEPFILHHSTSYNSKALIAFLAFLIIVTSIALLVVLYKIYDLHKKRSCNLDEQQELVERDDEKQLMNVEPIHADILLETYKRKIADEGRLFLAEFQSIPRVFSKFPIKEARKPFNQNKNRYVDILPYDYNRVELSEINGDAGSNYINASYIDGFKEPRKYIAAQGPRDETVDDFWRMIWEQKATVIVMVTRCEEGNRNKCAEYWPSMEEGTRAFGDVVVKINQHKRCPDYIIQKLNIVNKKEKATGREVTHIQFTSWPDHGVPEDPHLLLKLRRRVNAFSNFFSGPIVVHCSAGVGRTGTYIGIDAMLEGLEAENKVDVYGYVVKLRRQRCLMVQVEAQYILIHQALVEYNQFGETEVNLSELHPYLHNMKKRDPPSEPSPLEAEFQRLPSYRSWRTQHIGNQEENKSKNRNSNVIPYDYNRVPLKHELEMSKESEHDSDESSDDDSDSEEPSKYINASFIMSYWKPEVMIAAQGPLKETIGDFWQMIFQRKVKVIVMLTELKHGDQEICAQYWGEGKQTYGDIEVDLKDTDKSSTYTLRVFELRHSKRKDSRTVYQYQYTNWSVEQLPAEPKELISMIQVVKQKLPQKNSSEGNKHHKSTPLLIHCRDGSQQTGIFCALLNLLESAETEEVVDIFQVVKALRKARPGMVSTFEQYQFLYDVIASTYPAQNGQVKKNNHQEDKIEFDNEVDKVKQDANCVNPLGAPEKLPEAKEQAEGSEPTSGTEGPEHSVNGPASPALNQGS
# Description: NVS_ENZ_hPTPRC is a biochemical, single-readout assay that uses extracted gene-proteins from yeast cells in a cell-free assay. Measurements were taken 1 hour after chemical dosing in a 96-well plate.NVS_ENZ_hPTPRC is one of one assay component(s) measured or calculated from the NVS_ENZ_hPTPRC assay. It is designed to make measurements of enzyme activity, a form of enzyme reporter, as detected with absorbance signals by Colorimetric technology.Data from the assay component NVS_ENZ_hPTPRC was analyzed into 1 assay endpoint. This assay endpoint, NVS_ENZ_hPTPRC, was analyzed in the positive analysis fitting direction relative to DMSO as the negative control and baseline of activity. […] Furthermore, this assay endpoint can be referred to as a primary readout, because this assay has produced multiple assay endpoints where this one serves a enzymatic activity function. […]
# Binding assays used specific radioligands (tritiated, iodinated) with non-radioactive competitive displacement ligands in agonist or antagonist protocols (as indicated) and various reference compounds and inhibitors to titrate specific binding to receptors and transporters. Most enzyme assays (CYPs, kinases, phosphatases, proteases, HDACs) used recombinant protein and specific substrates (fluorescence mostly, some colorimetric and radioactive) and inhibitors, followed by a biochemical separation of substrate and product. […]
# [2] = target: human Protein Tyrosine Phosphatase Receptor Type M (PTPRM), PTPRM (gene 5797) (UniProt P28827); test: NVS_ENZ_hPTPRM: NovaScreen (NVS) Enzymatic Assay for human Protein Tyrosine Phosphatase Receptor Type M (PTPRM) (AID 2283215)
# In short: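 Cell-free recombinant PTPRM with fluorogenic substrate; product separated from substrate by electrophoretic mobility shift and read by fluorescence, 1.33 h after dosing. Primary screen single concentration (25 uM) in duplicate; actives retested in concentration series; loss of signal versus DMSO.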
# [3] = target: human Sirtuin 2 (SIRT2), SIRT2 (gene 22933) (UniProt Q8IXJ6); test: NVS_ENZ_hSIRT2: NovaScreen (NVS) Enzymatic Assay for human Sirtuin 2 (SIRT2) (AID 2283217)
# Chain of human Sirtuin 2 (SIRT2), SIRT2 (gene 22933) (Q8IXJ6 whole entry, looked up): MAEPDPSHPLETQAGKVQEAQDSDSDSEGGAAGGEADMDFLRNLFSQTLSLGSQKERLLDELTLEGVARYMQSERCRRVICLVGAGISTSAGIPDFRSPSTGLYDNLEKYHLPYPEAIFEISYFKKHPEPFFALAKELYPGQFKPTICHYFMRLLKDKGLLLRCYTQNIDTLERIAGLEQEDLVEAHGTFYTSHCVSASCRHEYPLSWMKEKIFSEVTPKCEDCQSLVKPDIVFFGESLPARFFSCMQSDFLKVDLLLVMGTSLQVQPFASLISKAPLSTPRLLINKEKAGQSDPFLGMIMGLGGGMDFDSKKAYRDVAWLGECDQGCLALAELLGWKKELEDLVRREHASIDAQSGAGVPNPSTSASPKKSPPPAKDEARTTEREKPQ
# In short: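 Cell-free recombinant human SIRT2, fluorescent substrate with product separated by electrophoretic mobility shift, 1 hr. Screened in duplicate at 25 uM; hits rerun singly in concentration-response up to 50 uM, relative to DMSO.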
# [4] = target: human Sirtuin 1 (SIRT1), SIRT1 (gene 23411) (UniProt Q96EB6); test: NVS_ENZ_hSIRT1: NovaScreen (NVS) Enzymatic Assay for human Sirtuin 1 (SIRT1) (AID 2283219)
# Chain of human Sirtuin 1 (SIRT1), SIRT1 (gene 23411) (Q96EB6 whole entry, looked up): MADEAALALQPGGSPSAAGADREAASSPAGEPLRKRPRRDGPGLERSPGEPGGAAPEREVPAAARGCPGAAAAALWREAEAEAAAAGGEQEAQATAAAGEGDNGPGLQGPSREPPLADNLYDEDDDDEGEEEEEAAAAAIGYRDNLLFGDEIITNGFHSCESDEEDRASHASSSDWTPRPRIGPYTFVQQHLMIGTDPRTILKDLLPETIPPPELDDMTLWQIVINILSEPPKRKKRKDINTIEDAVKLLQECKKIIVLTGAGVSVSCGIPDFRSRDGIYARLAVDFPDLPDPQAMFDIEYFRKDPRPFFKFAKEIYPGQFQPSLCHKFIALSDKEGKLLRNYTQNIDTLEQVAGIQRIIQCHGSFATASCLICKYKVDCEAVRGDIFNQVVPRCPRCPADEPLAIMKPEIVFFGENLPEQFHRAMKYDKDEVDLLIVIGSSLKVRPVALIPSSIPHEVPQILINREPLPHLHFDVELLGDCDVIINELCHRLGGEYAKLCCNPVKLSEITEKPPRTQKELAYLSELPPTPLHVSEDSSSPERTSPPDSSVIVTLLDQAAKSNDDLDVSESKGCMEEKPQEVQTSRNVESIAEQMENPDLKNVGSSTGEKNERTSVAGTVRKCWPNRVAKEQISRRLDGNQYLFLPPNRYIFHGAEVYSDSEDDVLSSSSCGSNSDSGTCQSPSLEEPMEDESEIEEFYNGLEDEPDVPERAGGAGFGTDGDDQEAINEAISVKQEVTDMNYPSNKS
# In short: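 Cell-free recombinant SIRT1 with a fluorescent substrate; substrate and product separated by electrophoretic mobility shift and read by fluorescence intensity, 1 h after dosing. Primary screen at 25 uM in duplicate; hits re-run in concentration-response up to 50 uM, relative to DMSO.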
# [5] = target: human Tyrosine Protein Kinase Receptor Tie-2 (Tie2), TEK (gene 7010) (UniProt Q02763); test: NVS_ENZ_hTie2: NovaScreen (NVS) Enzymatic Assay for human Tyrosine Protein Kinase Receptor Tie-2 (Tie2) (AID 2283225)
# Chain of human Tyrosine Protein Kinase Receptor Tie-2 (Tie2), TEK (gene 7010) (Q02763 whole entry, looked up): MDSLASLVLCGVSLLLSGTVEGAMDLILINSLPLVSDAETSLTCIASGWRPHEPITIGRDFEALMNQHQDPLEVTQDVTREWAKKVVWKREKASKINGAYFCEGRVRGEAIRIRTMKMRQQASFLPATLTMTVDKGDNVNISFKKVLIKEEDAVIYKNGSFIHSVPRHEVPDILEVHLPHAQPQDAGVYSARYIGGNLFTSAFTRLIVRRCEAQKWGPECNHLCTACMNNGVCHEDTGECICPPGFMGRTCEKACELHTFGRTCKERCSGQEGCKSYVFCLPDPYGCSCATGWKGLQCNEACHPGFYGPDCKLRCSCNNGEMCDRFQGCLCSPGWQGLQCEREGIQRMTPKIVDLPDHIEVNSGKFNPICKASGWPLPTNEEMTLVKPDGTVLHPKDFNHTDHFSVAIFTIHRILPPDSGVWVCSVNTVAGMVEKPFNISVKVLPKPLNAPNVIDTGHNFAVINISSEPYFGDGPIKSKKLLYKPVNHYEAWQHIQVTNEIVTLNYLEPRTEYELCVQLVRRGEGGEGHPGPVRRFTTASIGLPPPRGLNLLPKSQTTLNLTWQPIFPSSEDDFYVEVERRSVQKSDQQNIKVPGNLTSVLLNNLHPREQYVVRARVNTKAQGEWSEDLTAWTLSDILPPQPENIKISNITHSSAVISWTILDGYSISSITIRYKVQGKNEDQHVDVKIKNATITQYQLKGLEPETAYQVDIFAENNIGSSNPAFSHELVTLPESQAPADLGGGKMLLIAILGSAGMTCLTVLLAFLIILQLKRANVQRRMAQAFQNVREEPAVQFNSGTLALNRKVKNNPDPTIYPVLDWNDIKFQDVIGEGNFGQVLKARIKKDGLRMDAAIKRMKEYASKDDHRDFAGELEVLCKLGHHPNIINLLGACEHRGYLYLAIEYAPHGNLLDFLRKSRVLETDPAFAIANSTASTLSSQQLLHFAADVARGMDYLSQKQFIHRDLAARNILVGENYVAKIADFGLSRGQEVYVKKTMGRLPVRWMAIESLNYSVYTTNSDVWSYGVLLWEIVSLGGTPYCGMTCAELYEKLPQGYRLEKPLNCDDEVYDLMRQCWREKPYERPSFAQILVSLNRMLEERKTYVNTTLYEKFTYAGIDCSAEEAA
# In short: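 Recombinant human Tie2 kinase activity was read cell-free by fluorescence with electrophoretic mobility shift, 1 hour after dosing. The screen used 25 uM in duplicate, then concentration-response up to 50 uM. Signal loss was scored against DMSO.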
# [6] = target: human SRC Proto-Oncogene, Non-receptor Tyrosine Kinase (SRC), SRC (gene 6714) (UniProt P12931); test: NVS_ENZ_hSRC: NovaScreen (NVS) Enzymatic Assay for human SRC Proto-Oncogene, Non-receptor Tyrosine Kinase (SRC) (AID 2283223)
# Chain of human SRC Proto-Oncogene, Non-receptor Tyrosine Kinase (SRC), SRC (gene 6714) (P12931 whole entry, looked up): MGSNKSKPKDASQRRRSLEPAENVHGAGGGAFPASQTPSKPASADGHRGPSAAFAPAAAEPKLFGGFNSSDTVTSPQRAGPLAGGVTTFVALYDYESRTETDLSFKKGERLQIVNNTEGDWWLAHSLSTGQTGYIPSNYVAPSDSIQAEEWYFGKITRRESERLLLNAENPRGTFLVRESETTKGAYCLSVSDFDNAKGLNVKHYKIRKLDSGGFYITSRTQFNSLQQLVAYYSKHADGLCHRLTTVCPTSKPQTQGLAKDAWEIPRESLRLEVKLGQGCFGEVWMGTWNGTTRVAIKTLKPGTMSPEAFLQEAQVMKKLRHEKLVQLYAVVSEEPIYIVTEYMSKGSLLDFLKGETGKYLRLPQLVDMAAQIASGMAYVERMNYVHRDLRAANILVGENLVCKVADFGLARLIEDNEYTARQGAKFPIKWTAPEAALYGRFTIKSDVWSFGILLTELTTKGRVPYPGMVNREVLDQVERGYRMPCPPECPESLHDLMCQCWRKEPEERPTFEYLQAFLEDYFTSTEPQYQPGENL
# In short: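 Cell-free kinase activity assay with fluorescent substrate, product separated by electrophoretic mobility shift, read 1 h after dosing. Duplicate single point at 25 uM, then concentration-response up to 50 uM; loss of signal versus DMSO.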
# [7] = target: human Vascular Endothelial Growth Factor Receptor 3 (VEGFR3), FLT4 (gene 2324) (UniProt P35916); test: NVS_ENZ_hVEGFR3: NovaScreen (NVS) Enzymatic Assay for human Vascular Endothelial Growth Factor Receptor 3 (VEGFR3) (AID 2283229)
# Description: NVS_ENZ_hVEGFR3 is a biochemical, single-readout assay that uses extracted gene-proteins in a cell-free assay. Measurements were taken 1 hour after chemical dosing in a 96-well plate.NVS_ENZ_hVEGFR3 is one of one assay component(s) measured or calculated from the NVS_ENZ_hVEGFR3 assay. It is designed to make measurements of enzyme activity, a form of enzyme reporter, as detected with fluorescence intensity signals by Fluorescence and electrophoretic mobility shift technology.Data from the assay component NVS_ENZ_hVEGFR3 was analyzed into 1 assay endpoint. This assay endpoint, NVS_ENZ_hVEGFR3, was analyzed in the positive analysis fitting direction relative to DMSO as the negative control and baseline of activity. Using a type of enzyme reporter, loss-of-signal activity can be used to understand changes in the enzymatic activity as they relate to the gene FLT4. Furthermore, this assay endpoint can be referred to as a primary readout, because this assay has produced multiple assay endpoints where this one serves a enzymatic activity function. To generalize the intended target to other relatable targets, this assay endpoint is annotated to the kinase intended target family, where the subfamily is receptor tyrosine kinase. […]
smiles,measurement,setting,value
O=C(O)C(Cl)(Cl)Cl,outcome,[1],inactive
O=C(O)C(F)(F)C(F)(F)C(F)(F)C(F)(F)C(F)(F)C(F)(F)C(F)(F)C(F)(F)C(F)(F)C(F)(F)F,AC50,[1],11.9 µM (active)
CC(=O)[O][Hg][c]1ccccc1,outcome,[2],inactive
same,AC50,[3],2.46 µM (active)
same,AC50,[4],6.16 µM (active)
same,outcome,[5],inactive
CC(C)(C)CC(C)(C)c1ccc(O)cc1,outcome,[3],inactive
CCC(C)(C)c1ccc(O)c(C(C)(C)CC)c1,outcome,[4],inactive
ClC1(Cl)C2(Cl)C3(Cl)C4(Cl)C(Cl)(Cl)C5(Cl)C3(Cl)C1(Cl)C5(Cl)C24Cl (stereo unspecified),outcome,[6],inactive
COP(=S)(OC)Oc1ccc(Sc2ccc(OP(=S)(OC)OC)cc2)cc1,outcome,[5],inactive
Clc1ccc(C2(Cn3cncn3)CC(Br)CO2)c(Cl)c1 (stereo unspecified),outcome,[7],inactive
